The values that follow come from the supplement of paper PMC10646978.

Molecules are shown by their SMILES. ± gives the standard deviation.

What all share (settings): modulator concentration 10 µM
The subject of test [1] is RAW-Dual (murine macrophage reporter line). As to the kind of experiment: NF-kB reporter (SEAP) activity fold change vs agonist alone; higher = enhanced NF-kB activity. The method, boiled down: (§1)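 Compound reached 10 μM final in each well by pin transfer, onto RAW-Dual murine macrophage reporter cells seeded at 50 000 per well in 384-well plates. After 1 hour at 37 °C, the cells were stimulated overnight with a PRR agonist. SEAP in the supernatant was read with QUANTI-Blue at 620 nm absorbance for NF-κB, and Lucia luciferase was read with QUANTI-Luc luminescence for IRF. Each signal was turned into fold change against the mean agonist-only control on the same plate, and two replicate plates were averaged with propagated errors.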

The test system is the same in test [2]. As to the kind of experiment: IRF reporter (Lucia luciferase) activity fold change vs agonist alone; higher = enhanced IRF activity. The method, boiled down:
as §1

The test system is the same in test [3]. As to the kind of experiment: viability score (confluency relative to resting cells, overnight) (fraction); higher = more viable, active = viable (0.7 or more). The method, boiled down:
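In 384-well plates, RAW-Dual macrophages received compound at a final 10 μM overnight. Two confluency masks were then made with IncuCyte software from IncuCyte images of all imaged wells. The viability score is defined as confluency relative to resting cells. Passing the cutoff required both masks to lie above 70% of resting cells.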

Where [4] appears, read: agonist: CpG ODN 1826 0.5 ug/mL.

Consider `COC(=O)Nc1nc2cc(C(=O)c3ccccc3)ccc2[nH]1`, for which the NF-kB reporter turned out to be 1.96 ± 0.28 in test [1] (setting [4]), 1.23 ± 0.23 in test [1] (agonist: LPS 0.1 ug/mL) and 1.31 ± 0.13 in test [1] (agonist: MPLA […]). In addition, the values for the IRF reporter in test [2] (agonist: 3'3'-cGAMP 10 ug/mL), in test [2] (agonist: LPS 0.1 ug/mL) and in test [2] (agonist: MPLA […]) were 0.093 ± 0.0033, 1.04 ± 0.19 and 1.6 ± 0.22, respectively. Further, the viability score in test [3] is 0.661 (inactive).

As for `O=C(CCn1c(=O)oc2ccccc21)Nc1ccncc1`, the values for the NF-kB reporter in test [1] (setting [4]), in test [1] (agonist: LPS 0.1 ug/mL) and in test [1] (agonist: MPLA […]) were 1.17 ± 0.068, 1.04 ± 0.079 and 1.01 ± 0.033, respectively. Further, the IRF reporter in test [2] (agonist: 3'3'-cGAMP 10 ug/mL) came out at 0.996 ± 0.16; in test [2] (agonist: LPS 0.1 ug/mL), 0.932 ± 0.045; in test [2] (agonist: MPLA […]), 0.949 ± 0.14. Moreover, the viability score in test [3] was 1 (active).

As for `c1ccc(OCCOc2ccc(Nc3ccnc4cc5ccccc5cc34)cc2)cc1`, the NF-kB reporter in test [1] (setting [4]) was 0.294 ± 0.05; in test [1] (agonist: LPS 0.1 ug/mL), 1.04 ± 0.067; in test [1] (agonist: MPLA […]) it was 1.8 ± 0.17. Also, the IRF reporter in test [2] (agonist: 3'3'-cGAMP 10 ug/mL) came to 0.896 ± 0.035; in test [2] (agonist: LPS 0.1 ug/mL), 1.48 ± 0.13; in test [2] (agonist: MPLA […]), 1.78 ± 0.17. The viability score in test [3] is 0.23 (inactive).

Turning to `COc1ccc(-c2[nH]c3ccccc3c2SCCNC(=O)c2ccccc2)cc1`, the NF-kB reporter was 1.12 ± 0.086 in test [1] (setting [4]), 1.19 ± 0.072 in test [1] (agonist: LPS 0.1 ug/mL) and 1.29 ± 0.11 in test [1] (agonist: MPLA […]). Besides, the values for the IRF reporter in test [2] (agonist: 3'3'-cGAMP 10 ug/mL), in test [2] (agonist: LPS 0.1 ug/mL) and in test [2] (agonist: MPLA […]) were 0.832 ± 0.035, 1.42 ± 0.14 and 1.17 ± 0.12, respectively. Also, the viability score in test [3] is 0.966 (active).

Regarding `CCCCCCC=CCCCCCCCc1cccc(O)c1C(=O)O`, the NF-kB reporter turned out to be 0.897 ± 0.067 in test [1] (setting [4]), 0.987 ± 0.069 in test [1] (agonist: LPS 0.1 ug/mL) and 0.96 ± 0.029 in test [1] (agonist: MPLA […]). Also, the IRF reporter came out at 0.774 ± 0.043 in test [2] (agonist: 3'3'-cGAMP 10 ug/mL), 0.991 ± 0.12 in test [2] (agonist: LPS 0.1 ug/mL) and 1.06 ± 0.14 in test [2] (agonist: MPLA […]). For the same compound, the viability score in test [3] was 1 (active).

As for `C[C@H](Nc1ncnc2[nH]cnc12)c1cc2cccc(Cl)c2c(=O)n1-c1ccccc1`, the NF-kB reporter in test [1] (setting [4]) was determined as 0.557 ± 0.042; in test [1] (agonist: LPS 0.1 ug/mL), 0.808 ± 0.054; in test [1] (agonist: MPLA […]) it was 0.859 ± 0.024. In addition, the results for the IRF reporter in test [2] (agonist: 3'3'-cGAMP 10 ug/mL), in test [2] (agonist: LPS 0.1 ug/mL) and in test [2] (agonist: MPLA […]) were 0.728 ± 0.041, 0.991 ± 0.095 and 1.1 ± 0.093, respectively. For the same compound, the viability score in test [3] was 0.906 (active).

For `CC(=O)N(C=Cc1cc[n+](CCCS(=O)(=O)[O-])c2ccccc12)c1ccccc1`, the NF-kB reporter in test [1] (setting [4]) worked out at 0.982 ± 0.1; in test [1] (agonist: LPS 0.1 ug/mL), 1.05 ± 0.063; in test [1] (agonist: MPLA […]), 0.908 ± 0.094. The IRF reporter in test [2] (agonist: 3'3'-cGAMP 10 ug/mL) is 1.01 ± 0.052; in test [2] (agonist: LPS 0.1 ug/mL), 1.57 ± 0.16; in test [2] (agonist: MPLA […]), 1.25 ± 0.25. Further, the viability score in test [3] was 1.01 (active).

For the compound `CCOC(=O)C1=C(N)OC(C)=C(C(=O)OC)C1c1cccnc1` (stereo not given), the NF-kB reporter in test [1] (setting [4]) is 1.16 ± 0.085; in test [1] (agonist: LPS 0.1 ug/mL), 1.11 ± 0.081; in test [1] (agonist: MPLA […]), 1.16 ± 0.074. The IRF reporter was found to be 1.21 ± 0.04 in test [2] (agonist: 3'3'-cGAMP 10 ug/mL), 1.12 ± 0.12 in test [2] (agonist: LPS 0.1 ug/mL) and 1.09 ± 0.095 in test [2] (agonist: MPLA […]). Also, the viability score in test [3] was 0.988 (active).

Turning to `C=CCn1c(S)nnc1-c1cc(OC)c(OC)c(OC)c1`, the NF-kB reporter was 0.986 ± 0.076 in test [1] (setting [4]), 1.05 ± 0.084 in test [1] (agonist: LPS 0.1 ug/mL) and 0.988 ± 0.11 in test [1] (agonist: MPLA […]). The IRF reporter is 0.97 ± 0.041 in test [2] (agonist: 3'3'-cGAMP 10 ug/mL), 1.14 ± 0.18 in test [2] (agonist: LPS 0.1 ug/mL) and 1.08 ± 0.12 in test [2] (agonist: MPLA […]). Besides, in test [3], the viability score is 1.03 (active).

Take `C[C@H](N[C@@H](CCc1ccccc1)C(=O)O)C(=O)N1CCC[C@H]1C(=O)O.O.O`: the values for the NF-kB reporter in test [1] (setting [4]), in test [1] (agonist: LPS 0.1 ug/mL) and in test [1] (agonist: MPLA […]) were 1.15 ± 0.086, 1.09 ± 0.16 and 1.03 ± 0.073, respectively. Also, the IRF reporter in test [2] (agonist: 3'3'-cGAMP 10 ug/mL) is 1.17 ± 0.31; in test [2] (agonist: LPS 0.1 ug/mL), 0.953 ± 0.057; in test [2] (agonist: MPLA […]) it was 0.906 ± 0.077. Also, the viability score in test [3] is 0.993 (active).

In the case of `CCCS(=O)c1ccc2nc(NC(=O)OC)[nH]c2c1` (stereo not given), the NF-kB reporter in test [1] (setting [4]) came to 1.04 ± 0.15; in test [1] (agonist: LPS 0.1 ug/mL), 0.998 ± 0.1; in test [1] (agonist: MPLA […]) it was 1.05 ± 0.037. Further, the values for the IRF reporter in test [2] (agonist: 3'3'-cGAMP 10 ug/mL), in test [2] (agonist: LPS 0.1 ug/mL) and in test [2] (agonist: MPLA […]) were 0.971 ± 0.058, 0.927 ± 0.037 and 0.917 ± 0.11, respectively. Further, the viability score in test [3] is 0.998 (active).

In the case of `COc1ccc(NC(=O)Cc2cn(Cc3ccccc3)c3ccccc23)cc1OC`, the NF-kB reporter was found to be 0.629 ± 0.035 in test [1] (setting [4]), 1.2 ± 0.096 in test [1] (agonist: LPS 0.1 ug/mL) and 1.57 ± 0.13 in test [1] (agonist: MPLA […]). Besides, the IRF reporter was determined as 0.701 ± 0.032 in test [2] (agonist: 3'3'-cGAMP 10 ug/mL), 1.24 ± 0.27 in test [2] (agonist: LPS 0.1 ug/mL) and 1.39 ± 0.4 in test [2] (agonist: MPLA […]). Moreover, the viability score in test [3] is 0.96 (active).

Take `CS(=O)(=O)N1CC(C(=O)N2CCN(c3cccc(Cl)c3Cl)CC2)C1`: the figures for the NF-kB reporter in test [1] (setting [4]), in test [1] (agonist: LPS 0.1 ug/mL) and in test [1] (agonist: MPLA […]) were 1.16 ± 0.065, 1.08 ± 0.12 and 0.985 ± 0.027, respectively. The IRF reporter in test [2] (agonist: 3'3'-cGAMP 10 ug/mL) came to 0.906 ± 0.035; in test [2] (agonist: LPS 0.1 ug/mL) it was 0.935 ± 0.082; in test [2] (agonist: MPLA […]), 0.958 ± 0.13. Moreover, the viability score in test [3] is 0.999 (active).

With `Cc1ccc(C(=O)C(C)CN2CCCCC2)cc1.Cl` (stereo not given), the NF-kB reporter in test [1] (setting [4]) worked out at 0.981 ± 0.13; in test [1] (agonist: LPS 0.1 ug/mL), 1.05 ± 0.14; in test [1] (agonist: MPLA […]) it was 0.908 ± 0.052. Moreover, the IRF reporter was determined as 0.895 ± 0.032 in test [2] (agonist: 3'3'-cGAMP 10 ug/mL), 1.27 ± 0.41 in test [2] (agonist: LPS 0.1 ug/mL) and 1.43 ± 0.15 in test [2] (agonist: MPLA […]). Besides, in test [3], the viability score was 0.956 (active).

Take `Cc1ccc(N2C(=O)C(Cl)=C(Nc3cccc(C)c3C)C2=O)cc1Cl`: the NF-kB reporter in test [1] (setting [4]) worked out at 0.739 ± 0.062; in test [1] (agonist: LPS 0.1 ug/mL), 0.897 ± 0.064; in test [1] (agonist: MPLA […]), 1.28 ± 0.053. The IRF reporter in test [2] (agonist: 3'3'-cGAMP 10 ug/mL) worked out at 0.549 ± 0.063; in test [2] (agonist: LPS 0.1 ug/mL), 0.954 ± 0.039; in test [2] (agonist: MPLA […]), 1.63 ± 0.21. For the same compound, in test [3], the viability score was 0.995 (active).
